PubChem BioAssay (NCI)
The panel holds about 83,000 compounds, 20% with a hit somewhere; the sample as a whole holds those more often.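 How to read the values: 0–100, growth inhibition (40 = 60% inhibited); 0, no net growth; -100 to 0, cell death (-40 = 40% of starting cells died; -100 = all dead).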 Values without a mark were called inactive. The source made the active and inactive calls. How the source made its calls: active means growth percent below 10; inactive means the rest.

What was measured:
Test in all cases: NCI-60 one-dose screen, 48 h (100 = growth as untreated, 0 = no growth, -100 = all killed)
Settings in all cases: 10 µM unless noted
[1] = tested on: SR leukemia
[2] = tested on: RPMI-8226 leukemia
[3] = tested on: OVCAR-8 ovarian
[4] = tested on: OVCAR-5 ovarian
[5] = tested on: OVCAR-4 ovarian
[6] = tested on: SK-OV-3 ovarian
[7] = tested on: IGROV1 ovarian
[8] = tested on: OVCAR-3 ovarian
[9] = tested on: HS 578T breast
[10] = tested on: NCI/ADR-RES ovarian

**Q.** What does the source list for `Cc1ccc2c(c1)C13C(=C2Br)CCCN1C(=O)c1ccccc13` (stereo not drawn)?
**A.** growth [1]: 47.2%; growth [2]: 80.4%; growth [3]: 99.5%; growth [4]: 96.6%; growth [5]: 91.8%; growth [6]: 96.2%; growth [7]: 88.5%; growth [8]: 94.8%; growth [9]: 94.3%

**Q.** Which growth [1] does the source give for `CCCCNNC(=O)c1ccc(-c2cccc(F)c2F)cc1` here?
**A.** 25.2%

**Q.** And the growth [2]?
**A.** 5.02% (active)

**Q.** What about the growth [3] of the same compound?
**A.** 20.8%

**Q.** What about the growth [4] of the same compound?
**A.** 24.9%

**Q.** And the growth [5]?
**A.** 41.5%

**Q.** And the growth [6]?
**A.** 47.2%

**Q.** And the growth [7]?
**A.** 31.3%

**Q.** And the growth [8]?
**A.** 44.6%

**Q.** What about the growth [9] of the same compound?
**A.** 41.2%

**Q.** With `Cc1nn(-c2ccccc2)c2ncnc(N/N=C/c3ccccc3O)c12` as the compound, how does the growth [1] read?
**A.** 11.5%

**Q.** And the growth [2]?
**A.** 20.4%

**Q.** What about the growth [3] of the same compound?
**A.** 12.2%

**Q.** What about the growth [4] of the same compound?
**A.** 35.9%

**Q.** And the growth [5]?
**A.** 28.6%

**Q.** And the growth [6]?
**A.** 10.4%

**Q.** What about the growth [7] of the same compound?
**A.** 3.8% (active)

**Q.** And the growth [8]?
**A.** 29.4%

**Q.** What about the growth [9] of the same compound?
**A.** 35.6%

**Q.** What about the growth [10] of the same compound?
**A.** 3.15% (active)

**Q.** Which results are given for `Cc1cc(C(NC(=O)CCCCCNc2cccc3c2C(=O)N(C2CCC(=O)NC2=O)C3=O)c2ccc3c(c2)OC(F)(F)O3)c(O)c2ncccc12` (stereo not drawn)?
**A.** growth [1]: 26.2%; growth [2]: 34.7%; growth [3]: 38.6%; growth [4]: 73.2%; growth [5]: 73.1%; growth [6]: 109%; growth [7]: 37.5%; growth [8]: 38.3%; growth [9]: 37.7%; growth [10]: 104%

**Q.** What does the source list for `C=CCn1c(SCC(=O)Nc2ccc(C(=O)/C=C/c3ccc(Br)cc3)cc2)nnc1-c1c[nH]c2ccccc12`?
**A.** growth [1]: 70.3%; growth [2]: 3.64% (active); growth [3]: 81.2%; growth [4]: 99.4%; growth [5]: 74.7%; growth [6]: 91.8%; growth [7]: 76.4%; growth [8]: 86.9%; growth [9]: 89.9%; growth [10]: 101%

**Q.** For `Cc1ccc(-c2nn(-c3ccccc3)cc2/C=C/C(=O)c2ccc(NC(=O)CCCCCCC(=O)NO)cc2)cc1`, which growth [1] is on record?
**A.** 85.4%

**Q.** What about the growth [2] of the same compound?
**A.** 70.5%

**Q.** And the growth [3]?
**A.** 62.5%

**Q.** And the growth [4]?
**A.** 79.2%

**Q.** And the growth [5]?
**A.** 79.8%

**Q.** What about the growth [6] of the same compound?
**A.** 70.7%

**Q.** What about the growth [7] of the same compound?
**A.** 69.1%

**Q.** And the growth [8]?
**A.** 75.9%

**Q.** And the growth [9]?
**A.** 47.1%

**Q.** And the growth [10]?
**A.** 70.4%

**Q.** How did the growth [1] turn out when `CC1(C)CC[C@]2(CN)CC[C@]3(C)C(=CC[C@@H]4[C@@]5(C)CCCNC(C)(C)[C@@H]5CC[C@]43C)[C@H]2C1` was run?
**A.** 61.7%

**Q.** What about the growth [2] of the same compound?
**A.** 81.3%

**Q.** And the growth [3]?
**A.** 101%

**Q.** What about the growth [4] of the same compound?
**A.** 105%

**Q.** And the growth [5]?
**A.** 103%

**Q.** And the growth [6]?
**A.** 106%

**Q.** What about the growth [7] of the same compound?
**A.** 98.1%

**Q.** What about the growth [8] of the same compound?
**A.** 106%

**Q.** What about the growth [9] of the same compound?
**A.** 108%

**Q.** And the growth [10]?
**A.** 105%

**Q.** How did the growth [1] turn out when `CCC1=Cc2cc(OC)ccc2OC12C=Cc1cc(OC)ccc1O2` (stereo not drawn) was run?
**A.** 15.8%

**Q.** And the growth [2]?
**A.** 19.5%

**Q.** And the growth [3]?
**A.** 41.3%

**Q.** What about the growth [4] of the same compound?
**A.** 29.3%

**Q.** And the growth [5]?
**A.** 56.8%

**Q.** What about the growth [6] of the same compound?
**A.** 24%

**Q.** And the growth [7]?
**A.** 30.1%

**Q.** And the growth [8]?
**A.** 16%

**Q.** And the growth [9]?
**A.** 15.3%

**Q.** What about the growth [10] of the same compound?
**A.** 11.7%

**Q.** How did the growth [1] turn out when `Nc1ccccc1NC(=O)c1ccc(NC(=O)C/C=C/c2cccnc2)cc1` was run?
**A.** 30.7%

**Q.** And the growth [2]?
**A.** 6.76% (active)

**Q.** What about the growth [3] of the same compound?
**A.** 26.3%

**Q.** And the growth [4]?
**A.** 29.7%

**Q.** What about the growth [5] of the same compound?
**A.** 39.8%

**Q.** And the growth [6]?
**A.** 44.5%

**Q.** And the growth [7]?
**A.** 23.3%

**Q.** What about the growth [8] of the same compound?
**A.** 33.2%

**Q.** What about the growth [9] of the same compound?
**A.** 30.3%

**Q.** And the growth [10]?
**A.** 50.8%

**Q.** Which growth [1] does the source give for `CC(C)c1ccc(NCc2cn(-c3ccc(C(=O)O)cc3)nc2-c2cc(C(F)(F)F)cc(C(F)(F)F)c2)cc1` here?
**A.** 101%

**Q.** What about the growth [2] of the same compound?
**A.** 65.7%

**Q.** And the growth [3]?
**A.** 85%

**Q.** And the growth [4]?
**A.** 103%

**Q.** And the growth [5]?
**A.** 96.2%

**Q.** What about the growth [6] of the same compound?
**A.** 90.5%

**Q.** What about the growth [7] of the same compound?
**A.** 92.7%

**Q.** What about the growth [8] of the same compound?
**A.** 80.9%

**Q.** And the growth [9]?
**A.** 68%

**Q.** What does the source list for `N#Cc1cccc(NC(=O)c2cc(-c3ccc(F)cc3F)ccc2O)c1`?
**A.** growth [1]: 27.3%; growth [2]: -8.42% (active); growth [3]: 10.8%; growth [4]: 14.6%; growth [5]: 8.85% (active); growth [6]: 5.89% (active); growth [7]: 13.2%; growth [8]: 9.74% (active); growth [9]: 3.15% (active)

**Q.** What does the source list for `CCCCCc1ccc(S(=O)(=O)Nc2cc(-c3csc(NC(=O)CN4CCN(C)CC4)n3)ccc2N2CCN(C)CC2)cc1`?
**A.** growth [1]: -40.7% (active); growth [2]: -28.5% (active); growth [3]: 19.5%; growth [4]: 18.4%; growth [5]: -44.3% (active); growth [6]: 18.2%; growth [7]: 7.21% (active); growth [8]: -34.7% (active); growth [9]: -24.3% (active)

**Q.** `N=c1c2cc(-c3ccccc3)oc2ncn1/N=C/c1ccc(Br)cc1` was tested. Which growth [1] did it give?
**A.** 30.1%

**Q.** What about the growth [2] of the same compound?
**A.** 92.4%

**Q.** What about the growth [3] of the same compound?
**A.** 80.7%

**Q.** What about the growth [4] of the same compound?
**A.** 49.3%

**Q.** And the growth [5]?
**A.** 19.7%

**Q.** And the growth [6]?
**A.** 101%

**Q.** What about the growth [7] of the same compound?
**A.** 42.8%

**Q.** What about the growth [8] of the same compound?
**A.** -7.71% (active)

**Q.** And the growth [9]?
**A.** 79.1%

**Q.** For `COc1cc(/C=C2\C(=O)Nc3ccccc32)ccc1OCc1ccc(F)cc1`, which growth [1] is on record?
**A.** 90.1%

**Q.** And the growth [2]?
**A.** 107%

**Q.** What about the growth [3] of the same compound?
**A.** 102%

**Q.** What about the growth [4] of the same compound?
**A.** 107%

**Q.** And the growth [5]?
**A.** 103%

**Q.** And the growth [6]?
**A.** 114%

**Q.** What about the growth [7] of the same compound?
**A.** 101%

**Q.** And the growth [8]?
**A.** 117%

**Q.** And the growth [9]?
**A.** 115%
